Measured potencies and affinities stand elsewhere. Activity calls are given as the source filed them.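 How the source made its calls: active means compounds whose fitted concentration for half the maximal dye retention is below 100 µM; inactive means the rest.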

The target of the test is Multidrug resistance protein CDR2 (Candida albicans (strain SC5314 / ATCC MYA-2876)) (UniProt P78595). The test can be described thus: blockers of Nile Red efflux by Candida CDR2 – S. cerevisiae AD1-8u, singleplex, Cherry Pick2 set, dose response (AID 623994). The conditions noted are these: S. cerevisiae AD1-8u expressing CaCDR2, Nile Red efflux; series mostly up to 100 µM.
Chain of Multidrug resistance protein CDR2 (Candida albicans (strain SC5314 / ATCC MYA-2876)) (P78595 whole entry, looked up): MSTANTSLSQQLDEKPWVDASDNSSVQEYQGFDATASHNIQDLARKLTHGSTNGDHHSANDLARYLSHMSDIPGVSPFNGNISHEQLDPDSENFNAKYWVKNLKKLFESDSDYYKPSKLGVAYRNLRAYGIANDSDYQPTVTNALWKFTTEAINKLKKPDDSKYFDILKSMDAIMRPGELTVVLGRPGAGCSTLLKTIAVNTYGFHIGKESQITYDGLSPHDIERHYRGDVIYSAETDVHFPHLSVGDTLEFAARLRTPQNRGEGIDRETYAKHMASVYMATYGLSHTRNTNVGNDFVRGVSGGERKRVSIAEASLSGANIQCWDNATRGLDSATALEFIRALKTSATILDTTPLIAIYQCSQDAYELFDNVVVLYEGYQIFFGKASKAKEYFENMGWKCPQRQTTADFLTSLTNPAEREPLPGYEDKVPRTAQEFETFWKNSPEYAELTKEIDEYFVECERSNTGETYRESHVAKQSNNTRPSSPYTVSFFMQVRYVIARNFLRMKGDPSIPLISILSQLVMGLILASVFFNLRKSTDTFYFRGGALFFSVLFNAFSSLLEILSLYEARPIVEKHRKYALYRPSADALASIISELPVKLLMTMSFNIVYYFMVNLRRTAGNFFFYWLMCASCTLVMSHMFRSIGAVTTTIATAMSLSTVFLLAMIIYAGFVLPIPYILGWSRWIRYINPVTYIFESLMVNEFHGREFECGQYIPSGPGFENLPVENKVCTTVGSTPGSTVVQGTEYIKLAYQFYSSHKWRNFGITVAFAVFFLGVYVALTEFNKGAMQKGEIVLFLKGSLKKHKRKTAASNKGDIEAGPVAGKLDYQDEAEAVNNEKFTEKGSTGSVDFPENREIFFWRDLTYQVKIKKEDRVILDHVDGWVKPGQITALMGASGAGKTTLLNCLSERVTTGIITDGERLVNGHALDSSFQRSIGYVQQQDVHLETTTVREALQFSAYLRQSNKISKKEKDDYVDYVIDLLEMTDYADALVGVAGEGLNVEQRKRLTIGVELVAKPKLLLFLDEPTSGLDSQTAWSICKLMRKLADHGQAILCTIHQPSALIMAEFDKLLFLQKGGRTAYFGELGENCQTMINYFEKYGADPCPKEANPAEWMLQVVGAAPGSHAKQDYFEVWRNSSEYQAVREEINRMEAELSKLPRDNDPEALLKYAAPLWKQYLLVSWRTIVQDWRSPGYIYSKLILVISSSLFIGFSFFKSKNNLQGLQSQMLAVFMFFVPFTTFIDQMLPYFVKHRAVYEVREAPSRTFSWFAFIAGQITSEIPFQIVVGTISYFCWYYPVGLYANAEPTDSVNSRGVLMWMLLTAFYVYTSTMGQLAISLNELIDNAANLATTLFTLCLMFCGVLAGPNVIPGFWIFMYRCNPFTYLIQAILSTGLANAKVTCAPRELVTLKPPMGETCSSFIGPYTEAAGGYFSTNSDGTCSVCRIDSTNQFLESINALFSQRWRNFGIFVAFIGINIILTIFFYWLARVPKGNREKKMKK
Regarding `CCC(Cc1ccccc1)OC(=O)c1ccccc1C(=O)O` (stereo not given), the outcome was inactive.
Consider `COc1ccc(N2CCN(C(=O)C3CCCN(c4ncnc5c4nc4n5CCCCC4)C3)CC2)cc1` (stereo not given), for which the call was inactive.
With `COc1ccc(C(=O)NC2CC(C)(C)Cc3c2cnn3-c2ccccc2)c(OC)c1` (stereo not given) the entry was “inactive”; with `Cc1ccc(CN2C(=O)C(CC(C)C)Nc3ncnc(N4CCN(c5ccccc5)CC4)c32)cc1` (stereo not given), “inactive”.
Under `O=C(Nc1ccccc1)C1=C[C@@H](c2ccc(C(F)(F)F)cc2)C[C@@H](OCCCCO)O1` stands “inactive”; under `O=C(C1CCCN(c2ncnc3c2nc2n3CCCCC2)C1)N1CCN(c2ccccc2)CC1` (stereo not given), “inactive”; under `CCCCCCCCCC[N+](C)(C)CC/C=C1/c2ccccc2Sc2ccc(Cl)cc21`, “inactive”.
`O=C(/C=C/c1cccs1)N1CCC2(CC1)Oc1ccc(F)cc1C(=O)C21CC(c2ccccc2)=NO1` (stereo not given): the molecule was called inactive.
With `COc1cc(OC)c2ccc(=O)oc2c1C(CCN1CCCCC1)c1ccc(N(C)C)cc1` (stereo not given) the entry was “inactive”.
`COc1ccc2c(c1)OC[C@H]1[C@H]2N2C(=O)c3ccc(C)cc3NC(=O)[C@@]2(C)[C@H]1c1ccccc1`: the molecule was classed as inactive.
As for `CCO[C@@H]1OC(C(=O)Nc2ccccc2)=C[C@H](c2ccccc2)[C@H]1CCCO`, the outcome was inactive.
Under `C[C@@]12C(=O)Nc3cc(F)c(F)cc3C(=O)N1[C@H]1c3cc(Cl)ccc3OC[C@@H]1[C@@H]2c1ccccc1` stands “inactive”; under `Cc1cccc2sc(N(CCCN(C)C)C(=O)c3ccc(Cl)s3)nc12`, “inactive”.
Turning to `COc1ccc2nc(NC(=O)c3cccs3)sc2c1`, the outcome was inactive.
Take `N#CC(C(=O)NCc1ccccc1)c1nc2ccccc2nc1N1CCCC1` (stereo not given): the molecule was called inactive.

The values above are taken from PubChem BioAssay AID623994 (NMMLSC, 2012).
